Results published in PubChem BioAssay (Tox21).
Records with an inconclusive call do not appear. Entries that show only a call come without a potency. Active and inactive are the calls of the source. Calls follow the shape of the dose curve; as a rule, active = well fitted inhibition curve with a large enough effect in the repeat runs; inconclusive = weak or mixed curves; inactive = no such curve, though single readings can be large or run the other way.

biological target: Aromatase (Homo sapiens) (UniProt P11511); assay: qHTS assay to identify aromatase inhibitors (AID 743083); details: MCF-7 aro ERE, testosterone-driven ERE luciferase, 24 h; series mostly up to 70.3 µM; also: nearly all actives have a fitted effect of over 55% in size
Sequence (P11511 whole entry, looked up): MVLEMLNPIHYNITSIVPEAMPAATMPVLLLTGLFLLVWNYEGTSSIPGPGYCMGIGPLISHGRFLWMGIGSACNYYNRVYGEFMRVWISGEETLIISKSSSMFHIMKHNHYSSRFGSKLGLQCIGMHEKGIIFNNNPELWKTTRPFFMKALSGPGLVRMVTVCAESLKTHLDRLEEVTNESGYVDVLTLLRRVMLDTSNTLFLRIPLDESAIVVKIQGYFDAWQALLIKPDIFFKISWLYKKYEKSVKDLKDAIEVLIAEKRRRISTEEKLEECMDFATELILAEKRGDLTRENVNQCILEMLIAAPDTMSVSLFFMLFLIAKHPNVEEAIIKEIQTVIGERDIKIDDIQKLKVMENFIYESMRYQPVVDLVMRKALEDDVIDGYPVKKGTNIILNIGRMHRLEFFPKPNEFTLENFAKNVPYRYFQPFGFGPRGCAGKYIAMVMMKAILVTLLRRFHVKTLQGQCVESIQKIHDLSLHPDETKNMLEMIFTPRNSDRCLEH

| Compound | Potency |
| --- | --- |
| NC(=O)Nc1ccccc1 | inactive |
| CCCc1cc(C(N)=S)ccn1 | inactive |
| CC(C(=O)O)c1ccc(CC2CCCC2=O)cc1 (stereo not given) | inactive |
| CC(C)(C)NCCNC(C)(C)C | inactive |
| C=C1CC[C@H]2C[C@@H]1C2(C)C | inactive |
| OCCCC1CCCCC1 | inactive |
| CCN1CCC[C@H]1CNC(=O)c1c(O)c(Cl)cc(Cl)c1OC | inactive |
| COCCCOCCCOC | inactive |
| CC(=O)Nc1ccc(S(N)(=O)=O)cc1 | inactive |
| CN1CCC(=C2c3ccccc3CC(=O)c3sccc32)CC1 | inactive |
| Cc1ccc(C#N)cc1 | inactive |
| N=c1nc(N2CCCCC2)cc(N)n1O | inactive |
| CC(C)c1cc2c(cc1S(=O)(=O)O)[C@@]1(C)CCC[C@@](C)(C(=O)O)[C@@H]1CC2 | inactive |
| Nc1ccc(S(=O)(=O)Nc2ccnn2-c2ccccc2)cc1 | inactive |
| CO[Si](CCCOCC1CO1)(OC)OC (stereo not given) | inactive |
| Nc1cc(=O)[nH]c(N)n1 | inactive |
| CCN(CC)CCNC(=O)c1cc(S(C)(=O)=O)ccc1OC | inactive |
| Cc1cc2c(cc1S(N)(=O)=O)S(=O)(=O)CCC2 | inactive |
| CC/C=C\CCOC(C)=O | inactive |
| Cc1cc(O)cc2c1O[C@](C)(CCC[C@H](C)CCC[C@H](C)CCCC(C)C)CC2 | inactive |

| Compound | Potency |
| --- | --- |
| CC(C)(C)c1nnc(NS(=O)(=O)c2ccccc2)s1 | inactive |
| CS(=O)(=O)O | inactive |
| O=c1n(CCO)c(=O)n(CCO)c(=O)n1CCO | inactive |
| Cc1ccc(Cl)cc1Cl | inactive |
| CC(C[N+](C)(C)C)OC(N)=O (stereo not given) | inactive |
| Cc1nc2c([nH]1)c(=O)n(C)c(=O)n2Cc1ccco1 | inactive |
| FC1(F)C(F)(F)C(F)(F)C2(F)C(F)(F)C(F)(F)C(F)(F)C(F)(F)C2(F)C1(F)F (stereo not given) | inactive |
| O=C1OC(=O)C2CCCCC12 (stereo not given) | inactive |
| CCCCC(CC)COC(=O)c1ccccc1O (stereo not given) | inactive |
| CC1(C)C(O)C(C)(C)C1O (stereo not given) | inactive |
| CC(=O)OCC(CCn1cnc2cnc(N)nc21)COC(C)=O | inactive |
| CC(C)NC(=O)NC(C)C | inactive |
| O=C(O)COc1nn(Cc2ccccc2)c2ccccc12 | inactive |
| CN1C(=O)N(C)C(O)C1O (stereo not given) | inactive |
| O=C1CCCN1C1CCCCC1 | inactive |
| CCn1ccnc1CC1COc2ccccc2O1 (stereo not given) | inactive |
| N[C@H]1CN(c2c(F)cc3c(=O)c(C(=O)O)cn(C4C[C@H]4F)c3c2Cl)CC12CC2 (stereo not given in full) | inactive |
| CCCCCSCCCCC | inactive |
| ClC(Cl)(Br)Br | inactive |
| N=C(N)c1ccc2cc(OC(=O)c3ccc(N=C(N)N)cc3)ccc2c1 | inactive |
